Screening results: PubChem BioAssay, several laboratories
Sampled rows, rich in hits. Any-hit rate of the full collection: about 1.2%.
Sa ugtP lethal – growth inhibition of ugtP-null S. aureus, primary screen, RN4220 ugtP deletion, OD600. 16 h. AID 1259309, 2017. growth inhibition, % (no concentration beside the values). 330,000 compounds, 0.54% hits; in the data active = growth inhibition above about 68%;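 also: plate controls were untreated wells for no effect and antibiotic for full effect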
RN4220 kill – growth inhibition of S. aureus RN4220, primary screen, OD600. inhibition, % (concentration not given with the values). 330,000 compounds, 0.33% hits. 16 h; in the data active = inhibition above about 85%;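 also: plate controls were untreated cells for no effect and reference antibiotic for full effect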
SSB-PriA inh – inhibitors of Klebsiella pneumoniae PriA binding to SSB C-terminal tail, primary screen, biochemical, AlphaScreen. inhibition, % at 33 µM. 430,000 compounds, 0.6% hits. PriA–SSB C-terminal tail interaction (Klebsiella pneumoniae). AlphaScreen SSBct-PriA binding, biotinylated peptide; in the data active = inhibition mostly above about 37%, no sharp cut-off; inactive = mostly below about 20%;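 also: plate controls were negative control peptide for no effect and reference peptide for full effect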
MazEF act – activators of E. coli MazEF toxin-antitoxin RNase, primary screen, biochemical, fluorescence, uHTS. Endoribonuclease toxin MazF (Escherichia coli (strain K12)), P0AE70. FAM/BHQ RNA-DNA oligo cleavage fluorescence, 5 h. activation, % at 20 µM. 350,000 compounds, 0.32% hits; in the data active = activation above about 50%
Target sequence (P0AE70 whole entry, looked up): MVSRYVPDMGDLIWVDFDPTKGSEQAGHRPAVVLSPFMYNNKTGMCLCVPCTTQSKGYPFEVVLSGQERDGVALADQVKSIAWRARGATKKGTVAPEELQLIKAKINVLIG
BJeLR lethal – MLPCN primary cell-based screen for lethality selective to Ras in HRASV12 cells; BJeLR (HRASV12) viability, CellTiter-Glo ATP luminescence, 48 h; inhibition, % (no concentration beside the values); 300,000 compounds, 0.17% hits; AID 1554, 2009; in the data active = inhibition above about 50%
* hit, by the source's call; i = inactive; . = not tested or not shown; ! = not active in a repeat.

SMILES	Sa ugtP lethal	RN4220 kill	SSB-PriA inh	MazEF act	BJeLR lethal
CCCCn1c(=O)c(C(=O)N/N=C/c2ccc(F)cc2)c(O)c2ccccc21	.	.	.	.	-1.0
Cc1ccc(S(=O)(=O)CCC(=O)Nc2nc(-c3ccccn3)cs2)cc1	-2.9	-0.7	-0.5	4.0	.
C[C@](O)(CNS(=O)(=O)c1ccc2c(c1)CCCC2)c1cc2ccccc2s1	.	.	9.0	.	.
COc1ccc(/C=C2/N=C(SCC(=O)Nc3cc(C)on3)N(c3ccccc3)C2=O)cc1	-2.6	6.6	0.3	70.2*	.
O=C(O)CCCNc1cc(N2CCN(C(=O)c3ccco3)CC2)c2noc3c2c1C(=O)c1ccccc1-3	.	.	40.6*	-119.9	2.0
Cc1cccc(-n2cc[nH]c2=S)c1C	5.7	2.4	0.7	-2.2	-14.7
CCCN1CCCc2cc(CCNC(=O)OCC)ccc21	.	.	71.0	.	.
CCN1C(=O)/C(=C2/C=Cc3ccccc3N2C)OC1=S	4.5	8.3	-20.2	113.0*	5.6
c1ccc(C2=Nc3c(ccc4ccccc34)C(c3ccncc3)=NN2)cc1	12.0	-11.5	46.9*	1.0	.
CN(C)S(=O)(=O)c1ccc(N2CCCC2)c(C(=O)NNC(=O)c2ccccc2)c1	75.4	95.5*	-7.9	-9.4	.
CCCCCOc1ccc(Br)cc1/C(C)=N/NC1=NCCN1	.	.	.	21.5	81.0*
O=C(Nc1nc(-c2ccccn2)cs1)c1ccccc1-n1cnnn1	4.9	7.2	80.8*	5.7	14.6
COC(=O)C1=C(c2ccccc2OCc2ccccc2)CC2CCC1N2C(=O)NCc1ccc(F)cc1 (stereo unspecified)	12.0	-3.3	.	.	.
Cc1cc(C)c(C(=O)CSc2cccc3cccnc23)cc1C	.	.	58.8*	.	.
O=C(Nc1nc(-c2cccs2)cs1)c1ccc(Cl)s1	94.5*	61.3	-17.3	8.2	2.7
O=C(Nc1nnc(-c2ccccc2)s1)c1cc(S(=O)(=O)N2CCOCC2)c(Cl)cc1Cl	-3.3	1.1	-16.6	1.4	0.5
Cc1ccc(C2(C)NC(=O)N(CC(=O)Nc3nc(-c4ccccn4)cs3)C2=O)cc1 (stereo unspecified)	-1.2	-1.4	84.7*	-5.4	14.0
COc1ccc(C)cc1Nc1n[n+](-c2ccccc2)c(-c2cc([N+](=O)[O-])cc(OC)c2O)s1	-5.4	3.1	2.2	445.0*	13.3
Nc1c2c(nc3ccc(Br)cc13)N(c1ccccc1)CC2	46.9	21.3	-5.6	12.0	.
CCc1ccc(Nc2n[n+](-c3ccccc3)c(-c3ccc(C(=O)O)cc3)s2)cc1	9.0	2.3	-5.0	4.5	3.6
O=C(Cc1ccc(NC(=O)c2ccc(F)cc2)cc1)NC1CC1	.	.	-1.0	.	.
CCCCc1nc(NCCO)c(C#N)c2c1CCCC2	10.8	12.6	-10.4	1.1	-4.8
Cc1ccc(SCC(=O)Nc2nnc(-c3ccc(F)cc3)o2)cc1	.	.	1.0	.	.
CCOc1ccc(C(=O)CC(Sc2ccc(C)cc2)C(=O)O)cc1 (stereo unspecified)	5.1	2.9	-27.9	0.1	11.2
C#CCOCCOCCOCCNc1nc(N2CCN(C(=O)C(CCCCN)n3cc(C(N)CC(N)=O)nn3)CC2)nc(N2CCN(C(=O)C(CCCCN)n3cc(C(N)CC(N)=O)nn3)CC2)n1 (stereo unspecified)	-7.3	4.7	.	.	.
SMILES	Sa ugtP lethal	RN4220 kill	SSB-PriA inh	MazEF act	BJeLR lethal
O=c1cc(N2CCc3ccccc32)[nH]c(=O)n1-c1ccc(Cl)cc1	-3.2	2.5	-12.0	1.0	.
CC1(C)NC(=O)N(CC(=O)Nc2nc(-c3ccccn3)cs2)C1=O	.	.	106.5*	.	.
N#Cc1cc(-c2ccccc2)cn(Cc2c(Cl)cccc2Cl)c1=O	-7.4	0.9	-5.0	42.5	-1.9
Clc1ccc(OCc2nc(-c3ccccn3)n[nH]2)cc1	-17.9	0.4	63.5*	-20.2	-6.9
CCc1ccc(Nc2n[n+](-c3ccccc3)c(-c3ccc(OC)c(Br)c3)s2)cc1	-1.0	0.8	56.4*	-17.3	9.1
O=C(N/N=C/c1ccc(OC(=O)c2cccs2)cc1)c1cccc(F)c1	.	.	i	-1.3	-1.7
CCOCCCN1COc2ccc3c(=O)c(-c4ccc(Cl)cc4)coc3c2C1	.	.	1.0	.	.
CCOC(=O)N1CCC(NC(=O)Cn2c(=O)n(CCc3cccs3)c(=O)c3ccccc32)CC1	.	.	-12.0	.	.
CCn1c2ccccc2c2cc(C3c4c(n[nH]c4C)OC(=N)C3C#N)ccc21 (stereo unspecified)	.	.	13.0	.	.
Cc1[nH][nH]c(=O)c1C(c1c(C)[nH][nH]c1=O)c1cn(Cc2ccccc2Cl)c2ccccc12	-22.4	15.0	12.3	70.6*	10.0
CCOc1ccc(CC(=O)Nc2cnc3ccnn3c2)cc1	.	.	-6.0	.	.
COCCN=c1scc(-c2cc(OC)ccc2OC)n1N=Cc1c[nH]c2ccccc12	-5.3	-2.9	65.9*	.	.
Oc1c(CN2CCc3ccccc3C2)cc(Cl)c2cccnc12	-2.9	3.6	92.3	-11.7	65.4*
C=CCSc1cccc2cccnc12	.	.	125.0*	.	.
CC(=NN1CCN(Cc2ccc(Cl)cc2)CC1)c1ccc([N+](=O)[O-])cc1	-7.5	3.1	43.9*	.	.
O=C(NC1CCN(c2ncccn2)CC1)c1cccc(F)c1	3.7	2.1	-13.4	5.9	-7.6
COC(=O)c1ccc(CN2C(=O)NC3(CCC(C)CC3)C2=O)cc1 (stereo unspecified)	3.9	-1.4	-8.4	9.4	2.4
O=C(NN=Cc1cc([N+](=O)[O-])ccc1O)C1C2CCCCC21 (stereo unspecified)	75.2	88.7*	.	.	.
Cc1ccc(NC(=O)CN(C)C(=O)c2cc3c(s2)CCCCC3)cc1	2.8	-0.1	-2.4	-2.4	.
c1cnc2c(SSc3cccc4cccnc34)cccc2c1	.	.	55.6	.	.
O=C(NC(=S)NNC(=O)c1cccs1)c1ccccc1	14.1	32.1	3.0	4.2	3.6
Cc1ccc2c(Cl)c(C(=O)N/N=C/c3cccn3C)sc2c1	.	.	.	71.5*	5.2
CCN(CC)S(=O)(=O)c1cccc(C(=O)OCC(=O)c2ccc3c(c2)NC(=O)CO3)c1	2.1	0.6	-20.7	-7.6	-3.2
Cc1cccc(N2CCc3c2nc2ccc(Br)cc2c3N)c1	99.6*	99.0*	-5.7	6.8	-0.9
COc1ccccc1C(C)Nc1ccc(S(=O)(=O)N2CCN(C)CC2)cc1[N+](=O)[O-] (stereo unspecified)	0.8	0.4	56.6*	-2.7	.
SMILES	Sa ugtP lethal	RN4220 kill	SSB-PriA inh	MazEF act	BJeLR lethal
CCOC(=O)C1=C(c2ccccc2)NC(N)=NC1c1ccc(OCc2ccc(Cl)cc2)c(OC)c1 (stereo unspecified)	71.3	99.1*	31.8	-43.7	6.6
Cc1ccc(-n2c(Cc3cccn3C)nnc2SCC(=O)Nc2ccc3c(c2)OCO3)cc1	1.1	3.5	38.8*	-8.0	2.1
CCOC(=O)C1CCN(c2ccc(S(=O)(=O)C(F)(F)F)cc2[N+](=O)[O-])CC1	.	.	35.0*	.	.
O=C(Nc1nc(-c2ccccn2)cs1)c1sccc1C1CC1	.	.	114.5*	.	.
Cc1ccc(NC(=O)/C=C/c2ccc([N+](=O)[O-])s2)cc1	.	.	-3.4	-0.7	58.6*
COc1ccccc1CNC(=O)CCC(=O)N1CC(C)Sc2ccccc21 (stereo unspecified)	15.0	2.7	-2.8	-1.4	-13.8
